Compounds with a hit are over-represented: about 3.5% of the library has one in this group of screens.
GDH-TPI counter – counter-screen for M. tuberculosis FBA inhibitors: GDH-TPI coupled enzymes; hit rate 1.2% among 360,000; inhibition, % at 4.8 µM; GDH-TPI coupled enzyme counterscreen, NADH absorbance; AID 588335; in the data active = inhibition above about 30%;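 also: 0% = DMSO wells and 100% = wells lacking the enzyme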
Rv3671c inh – inhibitors of M. tuberculosis serine protease Rv3671c. P9WHR9. inhibition, % at 5.96 µM. hit rate 0.048% among 320,000; in the data active = inhibition above about 38%;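 also: extracellular domain of Rv3671c used as enzyme; 0% = enzyme with DMSO and 100% = no enzyme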
Target sequence (P9WHR9 whole entry, looked up, the tested form may be a part): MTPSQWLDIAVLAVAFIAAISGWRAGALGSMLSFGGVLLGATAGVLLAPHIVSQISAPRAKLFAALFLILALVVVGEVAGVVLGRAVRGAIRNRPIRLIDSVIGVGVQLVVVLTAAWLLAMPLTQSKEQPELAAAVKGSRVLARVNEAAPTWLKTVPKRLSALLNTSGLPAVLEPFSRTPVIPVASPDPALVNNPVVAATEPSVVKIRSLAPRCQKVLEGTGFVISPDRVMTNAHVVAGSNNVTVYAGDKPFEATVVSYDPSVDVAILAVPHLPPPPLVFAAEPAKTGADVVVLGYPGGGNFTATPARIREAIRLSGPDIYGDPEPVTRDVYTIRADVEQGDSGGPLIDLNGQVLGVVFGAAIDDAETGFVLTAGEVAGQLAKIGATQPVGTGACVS
Mtb FBA inh – Mtb fructose-bisphosphate aldolase inhibition; purified M. tuberculosis FBA, fluorescence read-out; inhibition, % at 1 µM; hit rate 2.3% among 360,000; AID 588726; in the data active = inhibition above about 27%;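 also: 0% = vehicle and 100% = reference inhibitor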
Mtb UGM inh – blocks M. tuberculosis UGM enzyme. P9WIQ1. purified UGM, fluorescence polarization probe displacement. inhibition, % at 10 µM. hit rate 0.06% among 320,000; in the data active = inhibition above about 10%, passing the limit was not always enough
Numbers without * were called inactive; . = no result shown; + = active, no number.

SMILES	GDH-TPI counter	Rv3671c inh	Mtb FBA inh	Mtb UGM inh
CN(C)C(=O)COc1ccc2cc(-c3ccccc3)c(=O)oc2c1	53*	-1	+	-1
Cc1c(CC(=O)N2C[C@H]3C[C@@H](C2)c2cccc(=O)n2C3)c(=O)oc2cc(O)c(Cl)cc12	31*	-11	.	3
Cn1c(O)c(C=Nc2ccc(Cl)cc2)c(=O)n(C)c1=O	9	-1	-3	1
CCCS(=O)(=O)NC(=O)C1(C)CCCN(C(=O)c2cc(OC)ccc2Br)C1 (centres undefined)	7	.	0	.
COc1ccc(C2Nc3ccccc3C(=O)N2Cc2ccccc2)cc1OC (centres undefined)	-1	-6	74*	-5
Cc1cccn2c(=O)c3cc(C#N)c(=NC(=O)c4ccco4)n(Cc4ccco4)c3nc12	9	5	+	2
COc1ccc(-c2c(-c3cc(OC)cc(OC)c3)n(C)c3ccc(-c4ccc5[nH]ccc5c4)cc23)cc1	21	4	134*	3
CCCOc1ccc(-c2nc(C#N)c(N3CCC(C(N)=O)CC3)o2)cc1	27	2	+	6
O=C(CN1C(=O)c2cccnc2Oc2ccc(Cl)cc21)Nc1ccccc1F	-4	-29	1	1
CCC(C)(C)NC(=O)c1ccc(S(=O)(=O)N2CCCCCC2)cc1	1	-1	1	0
O=C(O)c1ccccc1N=Nc1ccc(O)cc1	36*	-3	-6	-1
CCCCCCC(=O)N/N=C/c1c(O)n(CCCC)c(=S)[nH]c1=O	17	7	3	7
COc1cc(/C=N/NC(=O)c2nnn(-c3nonc3N)c2C(C)C)ccc1O	32*	-5	-3	-2
CN(C)c1ccc(/C=N/NC(=S)NCc2ccccc2)cc1	32*	-1	24	-1
O=c1[nH]c(/C=C/c2cccc3ccccc23)nc2ccccc12	9	-17	2	1
COc1ccc2nc(N3CCN(C(=O)C4COc5ccccc5O4)CC3)sc2c1 (centres undefined)	16	0	3	-1
Cc1ccccc1-c1ccc(C=Nc2c(C)n(C)n(-c3ccccc3)c2=O)o1	33*	4	-11	-1
Nc1c(C(=O)N/N=C/c2ccccc2Cl)oc2nc(-c3ccccc3)cc(-c3ccco3)c12	2	4	4	1
COc1ccccc1C1C2=C(CC(C)(C)CC2=O)N(CC(=O)O)C2=C1C(=O)CC(C)(C)C2	8	3	23	1
Cc1cc([N+](=O)[O-])nn1Cc1ccc(C(=O)N/N=C/c2ccc(O)cc2O)cc1	44*	20	-1	-2
CC1CCN(S(=O)(=O)c2ccc3c(c2)c(=O)c(C(=O)NCc2ccco2)cn3C)CC1	7	-15	-1	-1
CCOC(=O)c1c(C)[nH]c(C(=O)N/N=C\c2ccccc2O)c1C	29	-1	2	0
COc1cc(/C=N/Nc2nc(C)cc(C)n2)ccc1O	36*	.	-2	.
CCCCn1c(=O)c2c(nc3n2CCCN3Cc2ccccc2)n(C)c1=O	1	.	3	.
CN(Cc1ccccc1)C1=CC(=[N+]2CCCCC2)CC(C)(C)C1	68*	4	-1	-2
SMILES	GDH-TPI counter	Rv3671c inh	Mtb FBA inh	Mtb UGM inh
CCC(C)(C)NC(=O)C(c1cccc(OC)c1OC)N(CCOC)C(=O)CCC(=O)Nc1cc(C)on1 (centres undefined)	2	2	0	1
Cc1c(O)c(CN2CCCC2)cc2c3c(c(=O)oc12)CCC3	15	5	198*	2
CCOC(=O)c1cc(C)[nH]c(=O)c1C#N	-3	0	161*	3
O=C(CN1CCN(Cc2ccc(Cl)cc2)CC1)N/N=C/c1c[nH]c2ccccc12	9	-4	1	2
Cc1noc(C)c1C(=O)Nc1nnc(-c2ccccc2)s1	35*	-11	7	0
Cc1noc(NS(=O)(=O)c2ccc(N/C=C/C(=O)c3cccnc3)cc2)c1C	34*	4	0	0
CCOC(=O)c1ccc(Nc2c(CC)c(C)nc3ncnn23)cc1	32*	0	1	3
COc1ccc(/C=C/C(=O)Nc2ccc3nc4n(c(=O)c3c2)CCCC4)cc1OC	36*	-5	0	-2
CCOC(=O)c1cc2c(=O)n3ccccc3nc2n(CCCOC)c1=NC(=O)C(C)(C)C	16	-2	+	-1
O=Cc1cc(OCc2ccccc2)ccc1[B-](F)(F)F	10	.	5	.
CNc1cncc(-c2cnn(CC(C)C)c2)n1	20	.	+	.
O=C(Cc1cccc(C(F)(F)F)c1)N1CCCC1	4	-10	1	0
CN(C)CCCNc1oc(-c2cccc(Cl)c2)nc1C#N	1	-4	174*	1
O=C(O)c1ccccc1C(=O)NCc1ccc2c(c1)OCO2	14	-8	6	-1
CN(C)c1ccc(NC(=O)Nc2nc(C(N)C3CCCCC3)cs2)cc1 (centres undefined)	11	.	-2	.
CC(=O)c1ccc(N(C)C)cc1	25	-2	0	1
NS(=O)(=O)c1ccc(N2N=C(c3ccccc3)CC2c2ccccc2)cc1 (centres undefined)	12	6	+	0
CCOC(=O)[C@H]1[C@H]2COc3ccc(Cl)cc3[C@@H]2N2C(=O)c3cc(F)ccc3NC(=O)[C@@]12C	13	1	0	1
CCN(C[C@H]1N[C@@](CC)(C(=O)OC)[C@H]2C(=O)N(Cc3ccccc3)C(=O)[C@@H]12)C(=O)Nc1ccc(Cl)cc1	4	0	0	.
Cc1[nH]c2ccccc2c1/C=N/NC(=O)CNC(=O)c1ccc2c(c1)OCCO2	32*	0	4	-1
C=CCOc1ccc(/C=C2\SC(N)=NC2=O)cc1OC	30	3	1	2
COc1ccc(CCNC(=O)c2cc3c(=O)n4ccccc4nc3n(CCN3CCOCC3)c2=N)cc1	7	2	24	1
CNC(=O)COC(=O)c1ccc(-c2nc3ccccc3s2)s1	57*	4	19	0
Cc1cc(=O)oc2c3c(cc(OCC(=O)NCCC(=O)O)c12)OC(C)(C)CC3	25	.	+	3
NC(=O)COC(=O)C1c2ccccc2Oc2ccccc21	2	-2	4	3
SMILES	GDH-TPI counter	Rv3671c inh	Mtb FBA inh	Mtb UGM inh
CCOC(=O)COc1cc(OCC(=O)OCC)c2c3c(c(=O)oc2c1)CCCC3	6	.	160*	0
CCCCN(CC)Cc1c(O)ccc2c3c(c(=O)oc12)CCC3	22	5	.	-1
c1ccc2c(c1)CCCN2c1nc2ccccc2n2cnnc12	36*	8	2	0
Cc1ccc(C(=O)Nc2nc3ccc(S(C)(=O)=O)cc3s2)o1	52*	-6	3	0
c1ccc(Sc2ncnc3c2oc2ccccc23)nc1	14	-7	2	3
CCCCN(C=O)c1c(CC)nc2ccc(C(=O)NCCCN3CCCC3=O)cn12	6	.	-1	.
CC(C)(C)S(=O)(=O)N1C[C@H]2C(=CC[C@@H]3C(=O)N(c4ccccc4)C(=O)[C@@H]32)[C@H]1CCO	-1	.	-2	.
NS(=O)(=O)c1cccc(NC(=O)COC(=O)C2(c3cccc(F)c3)CCCC2)c1	15	-15	0	0

Screening data deposited in PubChem by several laboratories.
